Source: the supplement of paper PMC6279402
± gives the standard deviation of the averaged measurements.

System: A549
Test: relative viability (normalised to negative control = 1, bortezomib = 0) (fraction); higher = less cytotoxic
Settings: inflammatory serum-free RHB-A with cytokines + LPS, 5 d + 24 h CellTiter-Blue
[1] = compound 30 nM, GSK126 pretreatment: 5 uM GSK126
[2] = compound 30 nM, GSK126 pretreatment: none (vehicle)
[3] = compound 300 nM, GSK126 pretreatment: 5 uM GSK126
[4] = compound 300 nM, GSK126 pretreatment: none (vehicle)

| SMILES | relative viability [1] | relative viability [2] | relative viability [3] | relative viability [4] |
| --- | --- | --- | --- | --- |
| O=NN(CCCl)C(=O)NC1CCCCC1 [Lomustine, CCNU; Lomustine] | 0.967 ± 0.15 | 0.973 ± 0.15 | 1.03 ± 0.11 | 0.976 ± 0.079 |
| C[S+]([O-])c1ccc(-c2nc(-c3ccc(F)cc3)c(-c3ccncc3)[nH]2)cc1 (stereo unspecified) | 1.03 ± 0.22 | 0.902 ± 0.11 | 1.3 ± 0.14 | 1.14 ± 0.13 |
| CN(C)Cc1cccc(N=C(c2ccccc2)c2c(O)[nH]c3cc(C(=O)N(C)C)ccc23)c1 | 0.839 ± 0.14 | 0.864 ± 0.16 | 0.954 ± 0.16 | 1.04 ± 0.16 |
| CC1(C)CNc2cc(NC(=O)c3cccnc3NCc3ccncc3)ccc21 [Motesanib Diphosphate] | 0.917 ± 0.035 | 0.864 ± 0.062 | 0.937 ± 0.14 | 0.918 ± 0.06 |
| NC(=O)c1ccc(-c2nc(-c3ccccn3)c(-c3ccc4c(c3)OCO4)[nH]2)cc1 | 0.825 ± 0.08 | 0.814 ± 0.1 | 0.817 ± 0.073 | 0.882 ± 0.1 |
| COC(=O)Nc1ccc(-c2nc(N3CCOCC3)c3cnn(C4CCN(C(=O)OC)CC4)c3n2)cc1 | 0.691 ± 0.035 | 0.715 ± 0.019 | 0.489 ± 0.036 | 0.588 ± 0.04 |
| CCCCCOC(=O)Nc1nc(=O)n([C@@H]2O[C@H](C)[C@@H](O)[C@H]2O)cc1F [Capecitabine] | 0.858 ± 0.12 | 0.867 ± 0.12 | 0.892 ± 0.14 | 0.965 ± 0.12 |
| CCN(CCO)CCCOc1ccc2c(Nc3cc(CC(=O)Nc4cccc(F)c4)[nH]n3)ncnc2c1 [AZD1152-HQPA(Barasertib)] | 0.73 ± 0.079 | 0.714 ± 0.031 | 0.813 ± 0.13 | 0.696 ± 0.037 |
| CN(Cc1cnc2nc(N)nc(N)c2n1)c1ccc(C(=O)N[C@@H](CCC(=O)O)C(=O)O)cc1 [Methotrexate hydrate; Methotrexate] | 0.813 ± 0.055 | 0.84 ± 0.052 | 0.797 ± 0.17 | 0.947 ± 0.086 |
